Assay results taken from the supplement of paper PMC9177965.
Several values for one entry are separate records, joined by “and”; a condition that tells them apart may be missing. Identical values can stand only once.

How the values were obtained:
[1] = system: HT29 sg-Ctrl (RNF43 wildtype); test: cell viability activity relative to DMSO (negative = inhibition); higher = more viable cells (less growth inhibition); conditions: 5 µM; 96 h
Experimental: (§1)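 Broad Repurposing Library primary screen at a single dose of 5 uM. HT29 sg-Ctrl and HT29 RNF43 G659fs CRISPR-edited isogenic cells were seeded at 2500 cells/well in 384-well plates in duplicate and treated for 96 h. Viability was read by CellTiter-Glo and reported as % activity relative to DMSO, with MG132 as the positive control (negative = growth inhibition).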

[2] = system: HT29 RNF43 G659fs (RNF43 659mut, CRISPR-edited); test: as above; conditions: 5 µM; 96 h
Experimental: as §1

Cc1cccc(Nc2nc(-c3ccncc3)cs2)c1
cell viability activity [1]: -55.8%

CCCCCCCC(=O)N[C@H](CN1CCCC1)[C@H](O)c1ccc2c(c1)OCCO2
cell viability activity [2]: -40.1% | cell viability activity [1]: -40.4%

C=C1/C(=C\C=C2/CCC[C@]3(C)[C@@H]([C@H](C)CCCC(C)C)CC[C@@H]23)C[C@@H](O)C[C@@H]1O
cell viability activity [2]: -54.3% | cell viability activity [1]: -70%

Cc1nc(C#Cc2ccnc(Cl)c2)c(C)n1-c1ccc(OC(F)(F)F)cc1
cell viability activity [2]: -25.5% | cell viability activity [1]: -18.5%

CCCCC(CC)CNC(=N)NC(=N)NCCCCCCNC(=N)NC(=N)NCC(CC)CCCC (stereo not given)
cell viability activity [2]: -90.6% | cell viability activity [1]: -88.4%

Cc1noc2c1-c1ccccc1C(c1ccc(Cl)cc1)=N[C@H]2CC(N)=O
cell viability activity [1]: -57.7%

O=C(NC1CCN(CCCCC2(C(=O)NCC(F)(F)F)c3ccccc3-c3ccccc32)CC1)c1ccccc1-c1ccc(C(F)(F)F)cc1
cell viability activity [2]: -95.7% | cell viability activity [1]: -92.3%

OCCn1cc(-c2ccc3c(c2)CC/C3=N\O)c(-c2ccncc2)n1
cell viability activity [2]: -29.3% | cell viability activity [1]: -39.2%

COc1cc(/C=C/c2ccc(OC)cc2OC)cc(OC)c1
cell viability activity [2]: -65.4% | cell viability activity [1]: -75.7%

Nc1ncnc2c1c(-c1cccc(OCc3ccccc3)c1)cn2C1CC(CN2CCC2)C1 (stereo not given)
cell viability activity [1]: -61.2%

CC(C)(C)c1cc(/C=C(\C#N)C(N)=S)cc(C(C)(C)C)c1O
cell viability activity [2]: -85.1% | cell viability activity [1]: -77%

CCCCCCCCCCC(CO)CCCCCCCC (stereo not given)
cell viability activity [2]: -65.4% | cell viability activity [1]: -76.7%

COC(=O)C1=C(C#N)NC(C)=C(C(=O)OC(C)C)C1c1cccc([N+](=O)[O-])c1 (stereo not given)
cell viability activity [2]: -44.7% | cell viability activity [1]: -65.8%

C[C@]12CC[C@@H]3c4ccc(O)cc4C[C@@H](CCCCCCCCC[S+]([O-])CCCC(F)(F)C(F)(F)F)[C@H]3[C@@H]1CC[C@@H]2O (stereo not given in full)
cell viability activity [2]: -38.7% | cell viability activity [1]: -38.5%

CN(C)CCOc1ccc(-c2nc(-c3ccc4c(c3)CC/C4=N\O)c(-c3ccncc3)[nH]2)cc1
cell viability activity [2]: -28.5% | cell viability activity [1]: -37.9%

CC1=C(C(=O)OC2CCCCC2)C(c2ccc([N+](=O)[O-])cc2)C2=C(CC(C)(C)CC2=O)N1 (stereo not given)
cell viability activity [2]: -27.1% | cell viability activity [1]: -15.6%

COCCN1CCN(Cc2ccc(-c3n[nH]c4c3C(=O)c3c(NC(=O)NN5CCOCC5)cccc3-4)cc2)CC1
cell viability activity [2]: -78.2% | cell viability activity [1]: -79.4%

COc1cc2c(cc1OC)-c1cc3nc4ccccc4nc3n1C(C)(C)C2
cell viability activity [2]: -64.4% | cell viability activity [1]: -78.1%

Cc1cc(OCc2nc(-c3ccccc3Cl)cs2)ccc1OCC(=O)O
cell viability activity [2]: -41.6% | cell viability activity [1]: -31.1%

C=CC(=O)Nc1cccc(Oc2nc(Nc3ccc(N4CCN(C)CC4)cc3)ncc2Cl)c1
cell viability activity [2]: -46.3% | cell viability activity [1]: -58%

Oc1c(Cl)cc(Cl)c(Cl)c1Cc1c(O)c(Cl)cc(Cl)c1Cl
cell viability activity [2]: -49% | cell viability activity [1]: -40.9%

CC(=O)[C@]1(O)Cc2c(O)c3c(c(O)c2[C@@H](O[C@H]2C[C@H](N)[C@H](O)[C@H](C)O2)C1)C(=O)c1ccccc1C3=O
cell viability activity [2]: -97.8% and -97.3% | cell viability activity [1]: -93% and -97.3%

C#Cc1cccc(Nc2ncnc3cc(OC)c(OCCCCCCC(=O)NO)cc23)c1
cell viability activity [2]: -90.3% | cell viability activity [1]: -71%

Cc1cnc(Nc2ccc(OCCN3CCCC3)cc2)nc1Nc1cccc(S(=O)(=O)NC(C)(C)C)c1
cell viability activity [2]: -95% | cell viability activity [1]: -92.4%
